Screens from PubChem BioAssay.
Shown are actives, neighbours in structure and some others; about 7.5% of the full set was active somewhere.
ELG1 genotox = genotoxicity induction in ELG1-luciferase HEK293T cells | Potency, µM (series often up to 46 µM), usual class: activators | hit rate 1.3% among 330,000 | HEK293T ELG1-luciferase reporter, luminescence, 16 h; note: nearly all actives have a fitted effect of over 60% in size
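Screening used a luciferase reporter fused to human ELG1 in HEK293T cells. Luminescence was read on a CCD plate imager after 16 hr exposure and 30 min ONE-Glo incubation.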
Rab9 prom act = Rab9 promoter activation; Huh7 Rab9 promoter-luciferase reporter, luminescence, 24 h; Potency, µM (doses to about 9.22 µM), usual class: activators; hit rate 2.8% among 320,000; note: nearly all actives have a fitted effect of over 60% in size
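Cells were plated at 1500 per well in reduced-serum medium with 10% FBS and left 2 h. Compound in DMSO was then added for 24 h at 37 °C. Reporter signal was read by luminescence after 10 min with luciferase detection reagent.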
Luc counter = Kinase-Glo luciferase inhibition (counter-screen); Kinase-Glo luciferase, ATP luminescence, 8 min; Q27757; hit rate 0.28% among 200,000; AID 1379; Potency, µM (titrated, usually from 38.3 µM), hits mostly inhibitors; note: nearly all actives have a fitted effect of over 60% in size
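Recombinant Kinase-Glo luciferase, 10 uM ATP (linear range), luciferin; imidazole pH 7.2 / KCl / MgCl2 / Tween / BSA buffer; 8 min RT; luminescence.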
SMN2 splice enh = SMN2 splice variant enhancement; AID 1458; HEK293 SMN2-luciferase splicing reporter, luminescence, 30-36 h; Potency, µM (series often up to 46.1 µM), hits mostly activators; hit rate 2.8% among 210,000; note: nearly all actives have a fitted effect of over 55% in size
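qHTS luciferase splicing reporter: luminescence rises when SMN2 exon 7 is included in transfected HEK293 cells. Compound exposure lasted 30-36 h at 37C, with 4.5 mM final sodium butyrate as control, followed by a ONE-Glo read.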
FLuc modulator = inhibits or activates purified firefly luciferase, miR-21 counter-screen. P08659. AID 588342. Potency, µM (doses to about 57.5 µM), actives largely listed as inhibitors. purified FLuc, Km substrates, luminescence inhibition. hit rate 6.9% among 360,000; note: nearly all actives have a fitted effect of over 55% in size
Target sequence (P08659 whole entry, looked up): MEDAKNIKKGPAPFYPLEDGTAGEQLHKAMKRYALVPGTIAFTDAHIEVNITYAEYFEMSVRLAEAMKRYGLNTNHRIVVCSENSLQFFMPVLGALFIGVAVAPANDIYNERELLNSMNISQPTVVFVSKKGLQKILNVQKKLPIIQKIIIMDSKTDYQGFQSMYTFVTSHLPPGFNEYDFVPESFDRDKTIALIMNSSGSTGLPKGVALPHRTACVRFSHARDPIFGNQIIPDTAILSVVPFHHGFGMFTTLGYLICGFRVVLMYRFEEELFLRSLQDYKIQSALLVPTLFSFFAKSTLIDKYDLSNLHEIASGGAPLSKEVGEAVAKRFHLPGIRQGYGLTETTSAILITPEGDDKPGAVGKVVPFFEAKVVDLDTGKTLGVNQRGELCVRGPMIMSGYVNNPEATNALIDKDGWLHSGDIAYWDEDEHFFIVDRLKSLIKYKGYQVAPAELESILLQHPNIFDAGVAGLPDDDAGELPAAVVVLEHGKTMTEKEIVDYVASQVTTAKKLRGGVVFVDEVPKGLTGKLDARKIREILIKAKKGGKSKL
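Biochemical qHTS of compounds, final roughly 60 µM downward over six points, against 10 nM purified firefly luciferase using Km concentrations of substrates (10 uM D-luciferin, 10 uM ATP) in Tris acetate pH 7.5 buffer; luminescence output.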
NPC1 prom act = NPC1 promoter activation. hit rate 2.4% among 320,000. Huh7 NPC1 promoter luciferase reporter, 24 h. Potency, µM (titrated, usually from 9.22 µM), usual class: activators; note: nearly all actives have a fitted effect of over 60% in size
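Cells: Huh7 expressing luciferase under the NPC1 promoter, 1500/well. Seeded 2 h, compound added, incubated 24 h at 37 °C. Luciferase reagent, 10 min ambient, then luminescence.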
Of the large screens only hits and unclear results are named; the others gave an inactive call. Calls come from the whole dose curve; as a rule, active = well fitted curve in the direction sought with a large enough effect; inconclusive = small, poorly fitted or top-dose-only effect, or another doubt; inactive = no such curve, though single readings can be large; an effect the other way counts as inactive or inconclusive.

CCOC(=O)CCN1CCN(C(=O)c2ccc(-n3c(=O)c(=O)[nH]c4ccccc43)cc2)CC1	none (no result: ELG1 genotox, Rab9 prom act, SMN2 splice enh, FLuc modulator, NPC1 prom act)
Cc1cccc(OCCn2nnc3ccccc32)c1C	ELG1 genotox inconclusive, FLuc modulator 16.9µM, NPC1 prom act inconclusive (no result: Luc counter, SMN2 splice enh)
CCOc1ccc2[nH]c3c(NCC(C)C)ncnc3c2c1	FLuc modulator inconclusive (no result: Luc counter, SMN2 splice enh)
C(=C\c1nc(-c2ccncc2)no1)/c1ccccc1	none (no result: SMN2 splice enh)
CC(OC(=O)c1ccc(NS(=O)(=O)c2cccs2)cc1)C(=O)N(C)C1CCCCC1 (stereo not drawn)	none (no result: Luc counter, SMN2 splice enh)
Cc1cccc(NC(=O)Nc2cccc(F)c2)n1	ELG1 genotox inconclusive, Rab9 prom act inconclusive, FLuc modulator 13µM, NPC1 prom act inconclusive
COc1ccc2c(c1OC)C(=O)N1N=C(c3ccc(Br)cc3)CC21 (stereo not drawn)	FLuc modulator 23.9µM
O=C(CCNc1ccccc1)c1cccc([N+](=O)[O-])c1	none (no result: Luc counter, SMN2 splice enh)
O=C(c1cnccn1)N1CCC2(CC1)CN(Cc1ccccc1)C2	none (no result: ELG1 genotox, Rab9 prom act, FLuc modulator, NPC1 prom act)
Cc1cc(=O)oc(C)c1C(=O)OCC(=O)c1ccc(Cl)cc1	FLuc modulator 12µM
Cc1oc2ncn(CC(C)C)c(=O)c2c1C(=O)NCCc1ccccc1	none (no result: ELG1 genotox, Rab9 prom act, Luc counter, SMN2 splice enh, NPC1 prom act)
O=C(Nc1nnc(-c2ccccc2F)s1)Nc1ccccc1F	Rab9 prom act 2µM, SMN2 splice enh inconclusive, NPC1 prom act inconclusive
CN(C)S(=O)(=O)c1ccc(C(=O)Nc2cccc(C(=O)O)c2)cc1	FLuc modulator 21µM (no result: ELG1 genotox, Rab9 prom act, NPC1 prom act)
Cc1c(C(=O)N2CCc3ccccc3C2)oc2ccccc12	FLuc modulator 24µM, NPC1 prom act inconclusive (no result: Luc counter, SMN2 splice enh)
CCc1ccc(Nc2nnc(SCC(=O)Nc3cccnc3Cl)s2)cc1	FLuc modulator 1.3µM (no result: Luc counter, SMN2 splice enh)
Cc1cccc(/C=C2\Oc3cc(OS(C)(=O)=O)ccc3C2=O)c1	FLuc modulator 16.9µM
[O-]/[N+](=C\c1ccncc1)c1ccc(Br)cc1	ELG1 genotox inconclusive, Rab9 prom act inconclusive, FLuc modulator 8.5µM, NPC1 prom act inconclusive (no result: SMN2 splice enh)
CCOc1ccc(S(=O)(=O)N2CCC(c3ccncc3)CC2)cc1	none (no result: ELG1 genotox, Rab9 prom act, Luc counter, SMN2 splice enh, NPC1 prom act)
CCOC(=O)c1cnc(Nc2nc3ccccc3o2)nc1C	Rab9 prom act inconclusive, Luc counter 2µM, FLuc modulator 0.379µM, NPC1 prom act inconclusive (no result: ELG1 genotox)
CCCCOC(=O)c1ccc(OC(=O)c2cccnc2)cc1	FLuc modulator inconclusive
COc1ccc(-c2nc3sc(CCNC(=O)c4cc(Cl)ccc4OC)c(C)n3n2)cc1	FLuc modulator 7.6µM (no result: ELG1 genotox, Rab9 prom act, Luc counter, SMN2 splice enh, NPC1 prom act)
Cc1c(Cl)cccc1-c1ccc(CNc2ccc3[nH]c(=O)[nH]c3c2)o1	none (no result: ELG1 genotox, Rab9 prom act, Luc counter, SMN2 splice enh, NPC1 prom act)
CCS(=O)(=O)Nc1cccc(-c2nc3cccnc3s2)c1	Rab9 prom act inconclusive, FLuc modulator 19µM, NPC1 prom act inconclusive (no result: Luc counter, SMN2 splice enh)
COc1cc(C(=O)N/N=C/c2cccc(Oc3ccccc3)c2)ccc1O	FLuc modulator 17µM (no result: Luc counter, SMN2 splice enh)
Cc1ccn(CCC(=O)N2CCCC(CCC(=O)N3CCN(c4ccccn4)CC3)C2)n1 (stereo not drawn)	none (no result: SMN2 splice enh)
Cc1cccc(NC(=O)c2ccc(C(=O)c3ccccc3)o2)c1	ELG1 genotox inconclusive, Rab9 prom act inconclusive, SMN2 splice enh 15.8µM, FLuc modulator 8.49µM
Cc1ccccc1C(=O)NNC(=O)/C=C/c1ccccc1	none
COc1cc(Nc2nc3ccc(Cl)cc3nc2-n2nc(C)cc2C)cc(OC)c1	none (no result: ELG1 genotox, Rab9 prom act, Luc counter, NPC1 prom act)
Cc1sc(N/N=C/c2cccnc2)nc1-c1ccccc1	SMN2 splice enh inconclusive, FLuc modulator 16.9µM
Cc1ccc(O)c(-c2cc(-c3cccc(Br)c3)n[nH]2)c1	ELG1 genotox 23µM, Rab9 prom act 4.5µM, FLuc modulator 12µM, NPC1 prom act inconclusive (no result: SMN2 splice enh)
O=C(Nc1cccc(NC(=O)c2ccc(Br)o2)c1)c1ccccc1	SMN2 splice enh inconclusive, FLuc modulator inconclusive (no result: Luc counter)
CNc1cnn(-c2ccc(C)cc2)c(=O)c1Cl	ELG1 genotox inconclusive, Rab9 prom act 3.2µM, SMN2 splice enh 11µM, FLuc modulator 13µM, NPC1 prom act 1.6µM
Cc1cc(C(=O)N2CCN(S(C)(=O)=O)CC2)sc1-c1ccccc1	none
